Hit rate of the full screen: of about 69,000 compounds, about 8,600 (12%) showed an effect of 50% or more. Shown is part of a subset that was picked to be rich in strong results.

The experiment concerns Plasmodium berghei. As to the kind of experiment: Screen against P. berghei liver stage (PbLuc), transformed with Luciferase, at 10uM. Type of experiment: functional, HepG2. The settings on record: tested at 10 uM.
Take `CS(=O)(=O)Nc1ccc(CNC(=O)CN2CCc3ccccc32)cc1`: the INHIBITION was 16.6%.
With `CN(C)C(=O)c1nc(-c2ccc(S(C)(=O)=O)cc2)c2cnccn12`, the INHIBITION is 16.8%.
Turning to `COc1ccc2c(c1)nc1n2[C@@H](CNCc2ccccc2)COC1`, the INHIBITION came out at 43.1%.
As for `O=C1NC(c2ccccc2)=N[C@@]12CC[C@@H]1CN(Cc3ccccc3)C[C@@H]12`, the INHIBITION is on record as -21.3%.
For `COc1ccc(Br)cc1CN(C)C(C)c1nc(C(C)C)no1` (stereo not given), the INHIBITION is recorded as 3.73%.
For `CN1CCN(Cc2cnc3n2CCN(CCc2ccccc2)C3)CC1`, the INHIBITION was -18.2%.
For the compound `CC(C)(C)c1cnc(CN2CCC(NC(=O)NC3CCCCC3)CC2)o1`, the INHIBITION was determined as 60.8%.
`Cc1nnc(SCCC(=O)N(C)Cc2ccc(F)cc2F)[nH]1`: the INHIBITION was 1.96%.
Under `CCC(C)(COc1ncccc1Cl)NCC(=O)Nc1ccc(Br)cn1` (stereo not given) stands 36.5%; under `Cn1ccnc1CN1CCCN(C(=O)c2ccc3[nH]cnc3c2)CC1`, 21%; under `Cc1cccc(NC(=O)C2CCCN2C(=O)c2ccco2)c1C` (stereo not given), 72.5%.
Consider `CCn1cnnc1C1CCN(C(=O)c2cc(OC)ccc2OC)CC1`, for which the INHIBITION was found to be 23.7%.
Regarding `CCc1nc(CCNC(=O)Nc2cccc(C(=O)NC)c2C)cs1`, the INHIBITION turned out to be -12.5%.
As for `COc1ccc(F)c(CN2CCCC(O)(CNCC(C)(C)C)C2=O)c1` (stereo not given), the INHIBITION turned out to be 71.7%.
`Cc1nn(C)c2nc(N3CCNC(=O)C3C(C)C)sc12` (stereo not given): the INHIBITION is -47.5%.
Consider `COC(=O)c1cccc(C(=O)N2CCN(c3cccc(C)c3C)CC2)n1`, for which the INHIBITION was determined as 74.2%.
Regarding `Cc1ccc(OCCC(=O)NC(C)c2ccncc2)cc1` (stereo not given), the INHIBITION is recorded as 41.6%.
For the compound `CCOc1ccc(NC(C)c2nnnn2-c2ccccc2)cc1CO` (stereo not given), the INHIBITION came out at 20.9%.
Under `CC(=O)N1CCC(NC(=O)Cc2nc3nc(C)cc(C)n3n2)CC1` stands 4.25%; under `CC(Nc1ncnc2c1CCNC2)c1ccc2c(c1)CCCC2` (stereo not given), 88.6%; under `COC(=O)CN1CCN(c2nc3c(s2)c(C)nn3C)C(C)C1=O` (stereo not given), 52.9%.
Regarding `CN(C)c1ncccc1CNS(=O)(=O)c1c(F)cccc1F`, the INHIBITION turned out to be 11.6%.
Then `CCc1ccc(CN2CCc3ncnc(-c4cccnc4)c3CC2)o1`, with -48.8%; and `Cc1nc2sccn2c1C(=O)N1CCc2c(nc(N(C)C)[nH]c2=O)C1`, with 51.8%; and `COc1cccc(COc2nc(C(C)C)no2)c1`, with 17.4%.
With `Cc1nc(C)n(CC2CCCN(Cc3noc(C)n3)C2)n1` (stereo not given), the INHIBITION came to 56.6%.
For the compound `Cc1ccc(S(=O)(=O)N2CCN(CCCO)CC2)s1`, the INHIBITION came out at 30.1%.
As to `O=C(c1cccnc1N1CCOCC1)N1CCCC(n2cncn2)C1` (stereo not given), the INHIBITION worked out at 36.1%.
Consider `CN(C)C(=O)C1SCCc2ccccc21` (stereo not given), for which the INHIBITION was 38.9%.
For the compound `Cc1nc2ccccc2c(=O)n1CCC(=O)N1CCCCCC1`, the INHIBITION is 1.05%.
Regarding `CCC(O)CN(Cc1cccc(C(=O)N(C)C)c1)c1ccccc1` (stereo not given), the INHIBITION is 2.93%.
In the case of `CNC(=O)CN1CCC2(CC1)C[C@@H](O)[C@H](c1ccccc1)NC2=O`, the INHIBITION is on record as 44.8%.
For the compound `CCn1c(CC2CCN(C(=O)C3COCCO3)CC2)nn(C)c1=O` (stereo not given), the INHIBITION was 9.56%.
Under `O=C(Cc1ccc(Cl)cc1)N[C@@H]1CCC[C@@H](O)[C@@H]1O` stands 14.21%; under `Cc1noc(CNC(=O)CN(C)c2nc3c(C)ccc(C)c3s2)n1`, 57.8%; under `CC(NC(=O)NC1CCN(Cc2ccncc2)CC1)c1ccccc1F` (stereo not given), 68.9%.
Take `CCS(=O)(=O)N1CCN(C(=O)c2cnc3[nH]nc(C)c3c2)CC1`: the INHIBITION is listed as -35.2%.
As for `COCCC(=O)N1CCCC2(CCCN2Cc2ccccc2F)C1` (stereo not given), the INHIBITION worked out at 19.5%.
Then `CCN(CC)c1ccc(C(=O)N2CCCC2Cn2cc(C)cn2)cn1` (stereo not given), with -4.75%; and `COc1ccc(CN2CCCN(c3cc(C(N)=O)ccn3)CC2)cc1`, with -18.7%.
For `CC(C)(C)c1cc(NC(=O)CNC2CCc3ncnn3C2)on1` (stereo not given), the INHIBITION is given as 48.4%.
On to `O=C(Cc1csc(-c2ccoc2)n1)NCCCN1CCCCC1`, for which the INHIBITION was -55.1%.
On to `CCc1nc(C2CCCN2C(=O)c2ccc3c(c2)[nH]c(=O)n3C)no1` (stereo not given), for which the INHIBITION is listed as -21.7%.
As for `Cc1cc(C)nc(Nc2cc(C3CCCN(C)C3)nc(C)n2)n1` (stereo not given), the INHIBITION is given as 46.1%.
As to `CC(=O)NCC(=O)N1C[C@@H](C)[C@@]2(CCN(c3ccsc3)C2=O)C1`, the INHIBITION is given as 15.9%.
As to `CC(C)N(C)Cc1cc(=O)n2c(n1)CN(C(=O)c1ccc[nH]1)CCC2`, the INHIBITION is given as 26.7%.
`CN(C)C(=O)C1CCCN1CCCNC(=O)c1cccc2[nH]ncc12` (stereo not given): the INHIBITION was 23.2%.
In the case of `NCC1[C@H]2CN(Cc3cccc(Cl)c3)C[C@@H]12` (stereo not given in full), the INHIBITION is on record as 13.7%.
Regarding `CC(C)(C)c1noc(CCC(=O)N2CCN(Cc3ccco3)CC2)n1`, the INHIBITION stood at 19.9%.
In the case of `N#Cc1ccnc(N2CCC(NCCN3CCCC3)CC2)c1`, the INHIBITION is listed as 57.3%.
Consider `Cc1nc(CN2CCCC(NCc3ccsc3)C2)no1` (stereo not given), for which the INHIBITION was 20.1%.
Under `CN(C)CCOCC1CN(CC2CCOCC2)Cc2nnn(C)c21` (stereo not given) stands 13%; under `Cc1ccc(CN2C[C@H](OCCN(C)C)[C@H]3OCCC[C@H]32)o1`, -102%; under `Cc1cc(CN2CCC(CNS(=O)(=O)c3ccc(C)s3)CC2)c(C)o1`, 49.7%.
Take `Cn1cc(N2CCCC(SCc3ccco3)C2=O)cn1` (stereo not given): the INHIBITION is recorded as 9.79%.
